# Experimental data from PubChem BioAssay.
# Records with an inconclusive call do not appear. Calls of active or inactive are those of the source.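 The calls were made as follows, unless noted: active = normalized viability below 100% at a tested concentration; inactive = the rest.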
# Key:
# [1] = viability loss in pontine glioma line – cell-based, SU-DIPG-XVII, MIPE5.0, CellTiter-Glo, qHTS, dose response (AID 1347060; cut-off not given, nearly all actives have AC50 up to about 26 µM;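 as to AC50: cells exposed to compound for 48 hours before viability readout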); settings: CellTiter-Glo ATP luminescence
# [2] = viability loss in pontine glioma line – cell-based, SU-DIPG-XIII, MIPE4.0, CellTiter-Glo, qHTS, dose response (AID 1347061; cut-off not given, nearly all actives have AC50 up to about 37 µM;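 also: cells exposed to compound for 48 hours before readout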); settings: CellTiter-Glo ATP luminescence
# [3] = viability loss in pontine glioma line – cell-based, JHH-DIPG-1, MIPE4.0, CellTiter-Glo, qHTS, dose response (AID 1347062; cut-off not given, nearly all actives have AC50 up to about 27 µM;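 as to AC50: cells exposed to compound for two days before readout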); settings: JHH-DIPG-1 viability, CellTiter-Glo ATP luminescence
# [4] = viability loss in pontine glioma line – cell-based, SU-DIPG-IV, MIPE4.0, CellTiter-Glo, qHTS, dose response (AID 1347063; cut-off not given, nearly all actives have AC50 up to about 30 µM;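 also: compound exposure lasted 48 hours before the viability readout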); settings: CellTiter-Glo ATP luminescence
# [5] = viability loss in pontine glioma line – cell-based, SU-DIPG-XXV, MIPE5.0, CellTiter-Glo, qHTS, dose response (AID 1347065; cut-off not given, nearly all actives have AC50 up to about 26 µM;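 also: cells exposed to compound for 48 hours before ATP readout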); settings: CellTiter-Glo ATP luminescence
# [6] = growth inhibition of DIPG cells – cell-based, MIPE4.0 library, CellTiter-Glo luminescence, qHTS (AID 1347066; cut-off not given, nearly all actives have AC50 up to about 30 µM;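 also: cells exposed to compound for 48 hours before readout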); settings: SU-DIPG-VI viability, CellTiter-Glo ATP luminescence
# [7] = growth inhibition of DIPG cells – cell-based, MIPE5.0 library, qHTS (AID 1347068; cut-off not given, nearly all actives have IC50 up to about 30 µM;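 as to IC50: cells exposed to compound for 48 hours before viability readout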); settings: SU-DIPG-XXV viability
# [8] = MELAS cybrid and Rieske KO viability enhancers – cell-based, MELAS cybrids, Rieske KO mouse fibroblasts, CellTiter-Glo, primary screen (AID 1508586;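 active = mean z-score across replicates of 1.96 or higher in either the MELAS or the Rieske mutant cell line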;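 also: z relative to plate mean and SD of compound and empty wells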); settings: low glucose
# [9] = JHH-DIPG-1 glioma cell viability, MIPE5.0 library, CellTiter-Glo luminescence, qHTS (AID 1347067; cut-off not given, nearly all actives have AC50 up to about 26 µM;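 also: cells exposed to compound for 48 hours before readout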); settings: JHH-DIPG-1 glioma viability, CellTiter-Glo ATP luminescence
# [10] = viability loss with induced miR-34 in A549 – imaging, A549 dox-inducible miR-34, nuclei and caspase counts, primary screen (AID 1347080;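 active = compounds whose cell count with miR-34 switched on is under 0.7 times the count with it off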); settings: A549 miR-34 inducible, Hoechst nuclei count, 48 h
# [11] = compounds altering HSF1 focus formation in cells – imaging, Selleck Cancer Library (AID 1347162; in the data active = plate-normalised HSF1 focus index below about 0.46); settings: human cells, HSF1 nuclear foci imaging, at 10 µM; SSMD: measured here: HSF1 foci SSMD mean; cell count: measured here: cell number; plate-normalised HSF1 focus index: stronger effect = lower value
# [12] = drug combination growth inhibition, ovarian cancer – cell-based, oncology-focused library, rucaparib conditional, profiling panel (AID 1508598); settings: patient-derived ovarian cancer cells, CellTiter-Glo viability, 144 h, stronger effect = lower value
# [13] = MELAS cybrid survival, CellTiter-Glo 48 h, stronger effect = higher value
# [14] = Rieske KO mouse fibroblast survival, CellTiter-Glo 72 h
# [15] = stronger effect = lower value, cell number ratio, induced over uninduced
# [16] = measured here: relative caspase fold change +Dox/-Dox
# [17] = measured here: total cells with miR-34 induction, stronger effect = lower value
# [18] = measured here: total cells without miR-34 induction
compound,measurement,setting,value
CC1(C)O[C@@H]2C[C@H]3[C@@H]4CCC5=CC(=O)C=C[C@]5(C)[C@H]4[C@@H](O)C[C@]3(C)[C@]2(C(=O)CO)O1,outcome,[1],inactive
same,outcome,[2],inactive
same,outcome,[3],inactive
same,outcome,[4],inactive
same,outcome,[5],inactive
same,outcome,[6],inactive
same,outcome,[7],inactive
same,z-score,[8]; [13],-0.574 (inactive)
same,z-score,[8]; [14],0.349
O=C(O)c1ccc(Nc2ncc3c(n2)-c2ccc(Cl)cc2C(c2c(F)cccc2F)=NC3)cc1,AC50,[1],4.17 µM (active)
same,outcome,[2],inactive
same,outcome,[3],inactive
same,outcome,[4],inactive
same,AC50,[5],0.372 µM (active)
same,outcome,[6],inactive
same,AC50,[9],16.6 µM (active)
same,fold change,[10]; [15],0.96 (inactive)
same,fold change,[10]; [16],0.787
same,cell count,[10]; [17],2100
same,cell count,[10]; [18],2190
same,z-score,[8]; [13],-0.524 (inactive)
same,z-score,[8]; [14],0.65
CCC[C@@H](C=O)NC(=O)[C@H](CC(C)C)NC(=O)[C@H](CC(C)C)NC(=O)OCc1ccccc1,AC50,[1],0.332 µM (active)
same,AC50,[2],0.935 µM (active)
same,AC50,[3],0.372 µM (active)
same,AC50,[4],0.148 µM (active)
same,AC50,[5],0.186 µM (active)
same,AC50,[6],0.526 µM (active)
same,AC50,[9],0.525 µM (active)
same,IC50,[7],590 nM (active)
CNC1CCC(N(Cc2cccc(-c3ccncc3)c2)C(=O)c2sc3c(F)ccc(F)c3c2Cl)CC1 (centres undefined),AC50,[1],23.5 µM (active)
same,AC50,[2],14.8 µM (active)
same,AC50,[3],26.4 µM (active)
same,AC50,[4],23.5 µM (active)
same,AC50,[5],18.6 µM (active)
same,AC50,[6],23.5 µM (active)
same,AC50,[9],26.3 µM (active)
Cc1cc(Nc2ncnc3ccc(-c4ccc(CNCCS(C)(=O)=O)o4)cc23)ccc1Oc1ccn2ncnc2c1,AC50,[1],23.5 µM (active)
same,AC50,[2],23.5 µM (active)
same,AC50,[3],18.7 µM (active)
same,AC50,[4],14.8 µM (active)
same,AC50,[5],16.6 µM (active)
same,AC50,[6],16.6 µM (active)
same,AC50,[9],20.9 µM (active)
same,outcome,[7],inactive
same,fold change,[10]; [15],0.962 (inactive)
same,fold change,[10]; [16],1.06
same,cell count,[10]; [17],7890
same,cell count,[10]; [18],8200
same,z-score,[8]; [13],1.86 (inactive)
same,z-score,[8]; [14],-0.462
CN(C)C/C=C/C(=O)Nc1cc2c(Nc3ccc(F)c(Cl)c3)ncnc2cc1O[C@H]1CCOC1,AC50,[1],13.2 µM (active)
same,AC50,[2],23.5 µM (active)
same,AC50,[3],16.6 µM (active)
same,AC50,[4],16.6 µM (active)
same,AC50,[5],8.33 µM (active)
same,AC50,[6],29.6 µM (active)
same,AC50,[9],9.34 µM (active)
same,IC50,[7],4170 nM (active)
same,SSMD,[11],-10.2
same,cell count,[11],6000
same,plate-normalised HSF1 focus index,[11],0.64 (inactive)
same,viability,"[12]; at 0.000305 µM, OCI-C5x cells, with rucaparib 10 µM, 100% = cells with rucaparib alone",118% (inactive)
same,viability,"[12]; at 0.000305 µM, OCI-C5x cells, without rucaparib",114% (inactive)
same,viability,"[12]; at 0.000305 µM, OCI-P5x cells, with rucaparib 20 µM, 100% = cells with rucaparib alone",123% (inactive)
same,viability,"[12]; at 0.000305 µM, OCI-P5x cells, without rucaparib",107% (inactive)
same,viability,"[12]; at 0.00122 µM, OCI-C5x cells, with rucaparib 10 µM, 100% = cells with rucaparib alone",116% (inactive)
same,viability,"[12]; at 0.00122 µM, OCI-C5x cells, without rucaparib",100% (active)
same,viability,"[12]; at 0.00122 µM, OCI-P5x cells, with rucaparib 20 µM, 100% = cells with rucaparib alone",97.9% (active)
same,viability,"[12]; at 0.00122 µM, OCI-P5x cells, without rucaparib",99.7% (active)
same,viability,"[12]; at 0.00488 µM, OCI-C5x cells, with rucaparib 10 µM, 100% = cells with rucaparib alone",107% (inactive)
same,viability,"[12]; at 0.00488 µM, OCI-C5x cells, without rucaparib",80.6% (active)
same,viability,"[12]; at 0.00488 µM, OCI-P5x cells, with rucaparib 20 µM, 100% = cells with rucaparib alone",117% (inactive)
same,viability,"[12]; at 0.00488 µM, OCI-P5x cells, without rucaparib",99.9% (active)
same,viability,"[12]; at 0.0195 µM, OCI-C5x cells, with rucaparib 10 µM, 100% = cells with rucaparib alone",70.1% (active)
same,viability,"[12]; at 0.0195 µM, OCI-C5x cells, without rucaparib",66.7% (active)
same,viability,"[12]; at 0.0195 µM, OCI-P5x cells, with rucaparib 20 µM, 100% = cells with rucaparib alone",102% (inactive)
same,viability,"[12]; at 0.0195 µM, OCI-P5x cells, without rucaparib",96.3% (active)
same,viability,"[12]; at 0.0781 µM, OCI-C5x cells, with rucaparib 10 µM, 100% = cells with rucaparib alone",67.5% (active)
same,viability,"[12]; at 0.0781 µM, OCI-C5x cells, without rucaparib",69.5% (active)
same,viability,"[12]; at 0.0781 µM, OCI-P5x cells, with rucaparib 20 µM, 100% = cells with rucaparib alone",122% (inactive)
same,viability,"[12]; at 0.0781 µM, OCI-P5x cells, without rucaparib",94.8% (active)
same,viability,"[12]; at 0.313 µM, OCI-C5x cells, with rucaparib 10 µM, 100% = cells with rucaparib alone",62.7% (active)
same,viability,"[12]; at 0.313 µM, OCI-C5x cells, without rucaparib",63.1% (active)
same,viability,"[12]; at 0.313 µM, OCI-P5x cells, with rucaparib 20 µM, 100% = cells with rucaparib alone",120% (inactive)
same,viability,"[12]; at 0.313 µM, OCI-P5x cells, without rucaparib",94.2% (active)
same,viability,"[12]; at 1.25 µM, OCI-C5x cells, with rucaparib 10 µM, 100% = cells with rucaparib alone",6.05% (active)
same,viability,"[12]; at 1.25 µM, OCI-C5x cells, without rucaparib",46% (active)
same,viability,"[12]; at 1.25 µM, OCI-P5x cells, with rucaparib 20 µM, 100% = cells with rucaparib alone",8.68% (active)
same,viability,"[12]; at 1.25 µM, OCI-P5x cells, without rucaparib",66.6% (active)
same,viability,"[12]; at 5 µM, OCI-C5x cells, with rucaparib 10 µM, 100% = cells with rucaparib alone",3.87% (active)
same,viability,"[12]; at 5 µM, OCI-C5x cells, without rucaparib",22.5% (active)
same,viability,"[12]; at 5 µM, OCI-P5x cells, with rucaparib 20 µM, 100% = cells with rucaparib alone",0.219% (active)
same,viability,"[12]; at 5 µM, OCI-P5x cells, without rucaparib",6.79% (active)
